According to ChEMBL document CHEMBL4513141, “CO-ADD screening of NIH (USA) - Clinical Collection” (2021):
Potency and affinity values are given separately.

Test system: Staphylococcus aureus
Details: Concentration 20 uM; ASSAY_TEST Inhibition of Bacterial Growth; detection method Absorption (OD600); MEDIA CAMHB; plate type 384well; NBS; CORNING #3640; time 18 hr

Question: `CC(=O)/N=c1/sc(S(N)(=O)=O)nn1C` [METHAZOLAMIDE] was tested. Which Inhibition did it give?
Answer: 5.78%

Question: Which Inhibition does the source give for `COc1ccc(/C=C/C(=O)Nc2ccccc2C(=O)O)cc1OC` here?
Answer: 8.38%

Question: Which Inhibition does the source give for `COc1ccccc1OCCNCC(O)COc1cccc2[nH]c3ccccc3c12` (stereo not drawn) [CARVEDILOL] here?
Answer: 10.39%

Question: For `Cc1nc2n(c(=O)c1CCN1CCC(c3noc4cc(F)ccc34)CC1)CCCC2` [RISPERIDONE], which Inhibition is on record?
Answer: 4.53%

Question: `CNCC[C@@H](Oc1ccccc1C)c1ccccc1.Cl` [ATOMOXETINE HYDROCHLORIDE] was tested. Which Inhibition did it give?
Answer: -21.69%

Question: `COc1ccc(C2CNC(=O)C2)cc1OC1CCCC1` (stereo not drawn) [ROLIPRAM] was tested. Which Inhibition did it give?
Answer: 10.42%

Question: Which Inhibition does the source give for `CC(C)C[C@H](NC(=O)[C@@H](O)[C@H](N)Cc1ccccc1)C(=O)O` [UBENIMEX] here?
Answer: 8.9%

Question: `O=S(=O)([O-])CCS.[Na+]` [MESNA] was tested. Which Inhibition did it give?
Answer: 2.58%

Question: How did the Inhibition turn out when `Cl.O=C1[C@H]2CCCC[C@H]2C(=O)N1CCCCN1CCN(c2nsc3ccccc23)CC1` was run?
Answer: 14.1%

Question: Which Inhibition does the source give for `CCOc1cc(CC(=O)N[C@@H](CC(C)C)c2ccccc2N2CCCCC2)ccc1C(=O)O` [REPAGLINIDE] here?
Answer: 15.76%

Question: `CS(=O)(=O)O.Oc1ccc(C2CNCCc3c2cc(O)c(O)c3Cl)cc1` (stereo not drawn) [FENOLDOPAM MESYLATE] was tested. Which Inhibition did it give?
Answer: 13.63%

Question: With `C[n+]1ccccc1/C=N/O.[Cl-]` [PRALIDOXIME CHLORIDE] as the compound, how does the Inhibition read?
Answer: 12.69%

Question: For `Cc1ncc([N+](=O)[O-])n1CC(O)CCl` (stereo not drawn) [ORNIDAZOLE], which Inhibition is on record?
Answer: 10.83%

Question: Which Inhibition does the source give for `OCCN(CCO)c1nc(N2CCCCC2)c2nc(N(CCO)CCO)nc(N3CCCCC3)c2n1` [DIPYRIDAMOLE] here?
Answer: -23.93%

Question: `COc1ccc(Cl)cc1C(=O)NCCc1ccc(S(=O)(=O)NC(=O)NC2CCCCC2)cc1` [GLYBURIDE] was tested. Which Inhibition did it give?
Answer: -3.01%

Question: How did the Inhibition turn out when `NC(Cc1cc(I)c(Oc2ccc(O)c(I)c2)c(I)c1)C(=O)O` (stereo not drawn) [RATHYRONINE] was run?
Answer: 11.14%

Question: With `COc1cc2nc(N3CCN(C(=O)C4COc5ccccc5O4)CC3)nc(N)c2cc1OC` (stereo not drawn) [DOXAZOSIN] as the compound, how does the Inhibition read?
Answer: 8.23%

Question: With `C[C@H](N[C@@H](CCc1ccccc1)C(=O)O)C(=O)N1CCC[C@H]1C(=O)O` [ENALAPRILAT ANHYDROUS] as the compound, how does the Inhibition read?
Answer: -5.3%

Question: How did the Inhibition turn out when `Cl.O=C1CN2Cc3c(ccc(Cl)c3Cl)N=C2N1` [ANAGRELIDE HYDROCHLORIDE] was run?
Answer: 11.06%

Question: Which Inhibition does the source give for `Nc1nc(N)c2nc(-c3ccccc3)c(N)nc2n1` here?
Answer: -4.86%

Question: Which Inhibition does the source give for `O=c1c(O[C@@H]2O[C@H](CO)[C@@H](O)[C@H](O)[C@H]2O)c(-c2ccc(O)c(O)c2)oc2cc(O)cc(O)c12` [ISOQUERCETIN] here?
Answer: 18.79%

Question: For `COc1cc(C(=O)NS(=O)(=O)c2ccccc2C)ccc1Cc1cn(C)c2ccc(NC(=O)OC3CCCC3)cc12` [ZAFIRLUKAST], which Inhibition is on record?
Answer: 36.84%

Question: How did the Inhibition turn out when `C#C[C@]1(O)CC[C@H]2[C@@H]3CCc4cc(O)ccc4[C@H]3CC[C@@]21C` [ETHINYL ESTRADIOL] was run?
Answer: 1.21%

Question: `Cc1cccc(CCN2CCC(C(=O)c3ccc(NS(C)(=O)=O)cc3)CC2)n1.Cl.Cl` was tested. Which Inhibition did it give?
Answer: 15.03%

Question: Which Inhibition does the source give for `COc1ccc(CC2c3cc(OC)c(OC)cc3CC[N+]2(C)CCC(=O)OCCCCCOC(=O)CC[N+]2(C)CCc3cc(OC)c(OC)cc3C2Cc2ccc(OC)c(OC)c2)cc1OC.O=S(=O)(O)c1ccccc1` (stereo not drawn) here?
Answer: 4.52%

Question: Which Inhibition does the source give for `CC1=C(/C=C/C(C)=C/C=C/C(C)=C/C(=O)O)C(C)(C)CCC1` [TRETINOIN] here?
Answer: 13.92%

Question: `CCOC(=O)C1=C(C)NC(C)=C(C(=O)OC)C1c1cccc([N+](=O)[O-])c1` (stereo not drawn) [NITRENDIPINE] was tested. Which Inhibition did it give?
Answer: 11.21%

Question: With `Nc1ccn([C@@H]2CS[C@H](CO)O2)c(=O)n1` [LAMIVUDINE] as the compound, how does the Inhibition read?
Answer: 9.88%

Question: Which Inhibition does the source give for `OCc1cc(C(O)CNCCCCCCOCCCCc2ccccc2)ccc1O` (stereo not drawn) [SALMETEROL] here?
Answer: 15.16%

Question: With `C#C[C@]1(O)CC[C@H]2[C@@H]3CCc4cc(OC)ccc4[C@H]3CC[C@@]21C` [MESTRANOL] as the compound, how does the Inhibition read?
Answer: 8.43%

Question: `CC(=O)NCCCCCCNC(C)=O` [HEXAMETHYLENEBISACETAMIDE] was tested. Which Inhibition did it give?
Answer: -6.23%

Question: Which Inhibition does the source give for `OC[C@H]1O[C@@H](Oc2cc(O)cc(/C=C/c3ccc(O)cc3)c2)[C@H](O)[C@@H](O)[C@@H]1O` [PICEID] here?
Answer: 5.5%

Question: `CCCC(CCC)C(=O)O` [VALPROIC ACID] was tested. Which Inhibition did it give?
Answer: 9.7%

Question: `NC(=O)c1cnccn1` [PYRAZINAMIDE] was tested. Which Inhibition did it give?
Answer: 14.57%

Question: With `NS(=O)(=O)c1cc2c(cc1Cl)N=CNS2(=O)=O` [CHLOROTHIAZIDE] as the compound, how does the Inhibition read?
Answer: 7.87%

Question: How did the Inhibition turn out when `O=C(CCNNC(=O)c1ccncc1)NCc1ccccc1` [NIALAMIDE] was run?
Answer: 16.28%

Question: `C[C@]12C=CC(=O)C=C1CC[C@@H]1[C@@H]2[C@@H](O)C[C@@]2(C)[C@H]1CC[C@]2(O)C(=O)COC(=O)CCC(=O)[O-].[Na+]` [PREDNISOLONE SODIUM SUCCINATE] was tested. Which Inhibition did it give?
Answer: 5.71%

Question: `CS(=O)(=O)O.Cc1ccc(NC(=O)c2ccc(CN3CCN(C)CC3)cc2)cc1Nc1nccc(-c2cccnc2)n1` [IMATINIB MESYLATE] was tested. Which Inhibition did it give?
Answer: 11.51%
